Hits are enriched below; roughly 0.9% of the tested compounds scored in any of these assays.
Yp Topo-I inh – Yersinia pestis topoisomerase I inhibitors, primary screen, biochemical, cleavage product accumulation, plate reader, single point; AID 504884, 2011; 360,000 compounds, 0.064% hits; DNA topoisomerase I (Yersinia pestis CO92); activity, % at 10 µM; Y. pestis Topo-I cleavage product accumulation; in the data active means activity above about 50%, passing the limit was not always enough; inconclusive means no clear call, values can overlap the other calls
SSB-PriA inh – inhibitors of Klebsiella pneumoniae PriA binding to SSB C-terminal tail, primary screen, biochemical, AlphaScreen. AlphaScreen SSBct-PriA binding, biotinylated peptide. inhibition, % at 33 µM. 430,000 compounds, 0.6% hits. AID 1272365, 2023; in the data active means inhibition mostly above about 37%, no sharp cut-off; inactive means mostly below about 20%
3CLpro inhibitor – SARS-CoV 3CLpro protease inhibitors, primary screen, biochemical, quenched FRET | recombinant SARS-CoV 3CLpro, quenched FRET peptide cleavage | inhibition, % at 6 µM | 290,000 compounds, 0.14% hits; in the data active means inhibition above about 12%
MazF activator – activators of E. coli MazEF toxin-antitoxin RNase, primary screen, biochemical, fluorescence, uHTS | FAM/BHQ RNA-DNA oligo cleavage fluorescence, 5 h | activation, % at 20 µM | 350,000 compounds, 0.32% hits | AID 504720, 2011; in the data active means activation above about 50%
Target sequence (P0AE70 whole entry, looked up): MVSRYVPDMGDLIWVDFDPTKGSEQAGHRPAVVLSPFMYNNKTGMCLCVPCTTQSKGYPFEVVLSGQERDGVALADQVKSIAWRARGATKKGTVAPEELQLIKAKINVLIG
Numbers stand for hits; i = inactive; ? = inconclusive; nt = not tested or not shown; ! = a repeat was not active.

SMILES	Yp Topo-I inh	SSB-PriA inh	3CLpro inhibitor	MazF activator
CCOc1cc2c3c(c1)C1(Nc4ccccc4S1)C(=O)N3C(C)(C)CC2C (configuration not stated)	i	39.9	i	i
Cc1cccc(N2C(=O)c3cccc4c(N(C)CCO)ccc(c34)C2=O)c1	i	i	i	78
Cc1nc2ccccn2c(=O)c1NC(=O)Nc1ccccc1Cl	nt	i	nt	nt
COc1ccc(NC(=O)CSc2nccn2-c2cccc(OC)c2)cc1	i	i	i	i
CN(C)S(=O)(=O)c1ccc(C(=O)N2CCC(c3nc4ccccc4[nH]3)CC2)cc1	nt	i	nt	nt
COc1ccc(S(=O)(=O)Nc2ccc3c(c2)OCC(C)(C)C(=O)N3)c(C)c1	nt	i	nt	nt
CCOCCCNC(=O)Nc1cn(C)c2ccccc12	nt	i	nt	nt
O=C(CSc1ncc(-c2ccc(Cl)c(Cl)c2)n1-c1ccc(OC(F)F)cc1)N1CCCC1	nt	38	nt	nt
c1cnc2c(c1)c1nccnc1c1cccnc12	nt	114	nt	nt
CCOc1ccccc1NC(=O)Nc1nc2c(s1)CN(S(=O)(=O)CC)CC2	nt	i	nt	nt
CCOC(=O)C1C(=O)C=C(/C=C/c2ccc(N(C)C)cc2)CC1c1ccccc1 (configuration not stated)	i	i	i	106
COc1ccccc1N1CCN(C(=O)c2csc(Nc3ccccc3)n2)CC1	nt	24.0	nt	nt
O=[N+]([O-])c1cc([N+](=O)[O-])c2c(=Nc3ccccc3)n(-c3ccccc3)n(O)c2c1	i	63.0	i	i
O=C1C=C(O)c2cccc(O)c2C1=O	i	i	nt	i
Clc1cccc(-c2ccccn2)n1	nt	i	nt	nt
Cc1cc(=O)[nH]c(N/N=C/c2ccccn2)n1	i	nt	i	i
Cn1cccc1-c1cc(C(=O)NN=Cc2cc(Br)ccc2O)[nH]n1	nt	i	nt	nt
O=[N+]([O-])c1ccc(NC2CCN(Cc3ccccc3)CC2)c2ccncc12	i	i	i	58.1
Cc1n[nH]c(=O)nc1NN=Cc1cccs1	nt	59	nt	nt
Cc1ccc2nc(NC(=O)Cn3ncccc3=O)sc2c1	nt	i	nt	nt
O=C(NCCCn1ccnc1)C(=O)NCC1OCCN1S(=O)(=O)c1ccc([N+](=O)[O-])cc1 (configuration not stated)	nt	80	nt	nt
COC(=O)C1CCN(C2=C(NS(=O)(=O)c3ccc(Cl)cc3)C(=O)c3ccccc3C2=O)CC1	i	72.6	i	i
CCN(c1ccccc1)S(=O)(=O)c1ccc(C(=O)N(CCCN(C)C)c2nc3cc4c(cc3s2)OCO4)cc1	i	i	i	i
COc1cccc(N2C[C@@H](C(=O)Nc3c(C(=O)Nc4ccc5c(c4)OCCO5)oc4ccccc34)CC2=O)c1	nt	69	nt	nt
COc1cc2nc3n(c(=O)c2cc1OC)-c1cc2ccccc2cc1C(=O)NC3Cc1ccccc1 (configuration not stated)	65.1	nt	nt	i
SMILES	Yp Topo-I inh	SSB-PriA inh	3CLpro inhibitor	MazF activator
Cc1cc(NC(=O)c2cc(-c3ccccc3)on2)n(-c2ccccc2)n1	107.1	i	i	i
COc1ccc(C2C(C(=O)c3cccs3)=C(O)C(=O)N2c2nnc(C)s2)cc1OC (configuration not stated)	i	i	i	69.0
Clc1ccccc1CN1CCC(c2cccs2)CC1	nt	i	nt	nt
Cc1cc(-c2nnc(NC(=O)C3COc4ccccc4O3)o2)n(C)n1 (configuration not stated)	nt	44	nt	nt
CCOC(=O)CNC(=O)CSc1ncnc2c1nnn2Cc1ccccc1	nt	i	nt	nt
CC1(C)Oc2ccc3ccc(=O)oc3c2C[C@@H]1O	nt	i	nt	nt
O=C(NC1CCN(c2nccs2)C1)C1(c2ccc(Cl)cc2)CCCC1 (configuration not stated)	nt	i	nt	nt
O=C1C(Nc2ccc(O)cc2)=CC(=NS(=O)(=O)c2cccs2)c2ccccc21	nt	76	nt	nt
COc1ccc(N/N=C(/C(N)=O)C2=NC(C)(C)Cc3ccccc32)cc1	i	nt	i	i
C=CCOC(Cn1ccnc1)c1ccc(Cl)cc1Cl (configuration not stated)	i	i	nt	i
COc1ccc(C2C(C(=O)c3ccccc3)N3c4ccccc4C=CC3C2[N+](=O)[O-])cc1 (configuration not stated)	i	i	i	63
CCCc1cc(=O)[nH]c(-n2nc(C)cc2C)n1	nt	i	nt	nt
COc1ccccc1Nc1ccc2c(O)cc(S(=O)(=O)O)cc2c1	i	51.4	nt	i
Cc1nc(N2CCN(C(=O)c3cc4ccccn4c3)CC2)cc(C(F)(F)F)n1	nt	i	nt	nt
O=S(=O)(c1ccc(F)cc1)N1CCN(S(=O)(=O)c2ccc3c(c2)OCCO3)CC1	i	i	nt	i
Nc1nc(-c2ccc(-c3ccccc3)cc2)cs1	i	i	i	i
Cc1ccc(C)c(-c2nnc(NC(=O)C3CCN(S(=O)(=O)c4cccs4)CC3)o2)c1	nt	i	nt	nt
COc1cccc(NC(=O)c2oc3ccccc3c2NC(=O)C2CC2)c1	i	i	i	i
CCOc1ccccc1C(=O)NCCn1ccnc1-c1ncccn1	nt	55	nt	nt
N#Cc1nc(-c2ccccc2Cl)oc1N1CCCCC1	i	48.2	i	i
COc1cccc(CNc2ccc3[nH]c(=O)[nH]c3c2)c1OCc1ccccc1	i	47	i	i
O=C(Cc1ccccc1Cl)NCCn1ccnc1-c1ncccn1	nt	i	nt	nt
Cc1c2ccccc2nc2c(F)c(NCCO)c(F)c(F)c12	i	i	i	63
O=C(NCc1c(F)cccc1F)C1CCN(c2cc(-n3cncn3)ncn2)CC1	nt	i	nt	nt
Cn1cc(C(c2ccccn2)c2cn(C)c3ccccc23)c2ccccc21	i	50	i	i
SMILES	Yp Topo-I inh	SSB-PriA inh	3CLpro inhibitor	MazF activator
O=C(NCCCn1ccnc1)/C(=C/c1ccc(Cl)cc1)NC(=O)c1ccccc1	i	i	i	i
Nc1nc(-c2cccc(-c3csc(N)n3)n2)cs1	nt	114	nt	nt
COc1ccc(-n2ccnc2SCC(=O)Nc2ccc(Cl)cc2)cc1	nt	49	nt	nt
O=C(CSc1cccc2cccnc12)n1c2ccccc2c2ccccc21	nt	73	nt	nt
Cc1noc(C)c1CCC(=O)N1CCN(c2ccc(-n3cncn3)nn2)CC1	nt	i	nt	nt
CCOC(=O)CNc1nc(C(C)(C)C)nc2c1nnn2Cc1ccccc1	59	i	i	i
CC1CCCCN1c1cc(C#N)c(C#N)cc1[N+](=O)[O-] (configuration not stated)	i	i	i	i
c1ccc(N2CCN(c3nc(-c4ccccn4)nc4ccccc34)CC2)cc1	i	i	i	i
Cc1cccc(-n2nnc(C(=O)Nc3ccc(N4CCOCC4)cc3)c2C)c1	nt	i	nt	nt
Oc1sc(C=Nc2ccccc2)c2ccccc12	i	i	i	139.8
O=C(CSc1ccc(-c2ccccn2)nn1)N1CCCc2ccccc21	i	62!	i	i
O=C(NCCCn1ccnc1)Nc1ccc(Cl)c(Cl)c1	i	75.8	i	i
O=[N+]([O-])c1cc(C(F)(F)F)ccc1NCC1CCCO1 (configuration not stated)	i	i	i	92
CCOC(=O)c1cc2c(ccn2C)n1CC(=O)N1CCN(c2ccc(F)cc2)CC1	i	i	i	i
N#CC(C#N)=C(/C=C/c1ccccc1)C1CC1	nt	i	nt	nt

Bioassay records as filed in PubChem.
